The supplement of paper PMC6555819

Legend:
Experiment in all cases: PBM binding z-score (relative to random genomic background probes); higher = stronger binding; sequences stand for … in GC…GCGATTGACAGCGTAGAATGAAGG
[1] = tested on: FXR:RXRa (NR concentration 270 nM, RXRa partner concentration 90 nM)
Outline: (§1)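 Custom Agilent 4×180K protein-binding microarrays carried double-stranded probes. Their 34-nt variable regions held direct-repeat seeds, single-nucleotide variants, half-site ablations and random human genomic background sequences. Arrays were incubated 1 h with ligand-free nuclear receptor dimers in PBS pH 7.4, 2% milk, 0.02% Triton X-100, 1 mM DTT, 0.2 mg/mL BSA and 0.4 mg/ml salmon testes DNA. Antibodies against each partner (one per run) detected binding, and scanned fluorescence was regression-normalized. Binding z-scores use random background probes as reference.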

[2] = tested on: LXRa:RXRa (NR concentration 270 nM, RXRa partner concentration 90 nM)
Outline: as §1

[3] = tested on: LXRa homodimer (NR concentration 270 nM)
Outline: as §1

[4] = tested on: LXRb:RXRa (NR concentration 270 nM, RXRa partner concentration 90 nM)
Outline: as §1

[5] = tested on: LXRb homodimer (NR concentration 270 nM)
Outline: as §1

[6] = tested on: PPARa:RXRa (NR concentration 270 nM, RXRa partner concentration 90 nM)
Outline: as §1

[7] = tested on: PPARg:RXRa (NR concentration 180 nM, RXRa partner concentration 90 nM)
Outline: as §1

[8] = tested on: PPARg:RXRa 270nM:90nM, anti-RXR (NR concentration 270 nM, RXRa partner concentration 90 nM)
Outline: as §1

[9] = tested on: PPARg:RXRa 30nM:10nM, anti-RXR (NR concentration 30 nM, RXRa partner concentration 10 nM)
Outline: as §1

[10] = tested on: PPARg:RXRa 90nM:30nM, anti-RXR (NR concentration 90 nM, RXRa partner concentration 30 nM)
Outline: as §1

| Sequence | PBM binding z-score [1] | PBM binding z-score [2] | PBM binding z-score [3] | PBM binding z-score [4] | PBM binding z-score [5] | PBM binding z-score [6] | PBM binding z-score [7] | PBM binding z-score [8] | PBM binding z-score [9] | PBM binding z-score [10] |
| --- | --- | --- | --- | --- | --- | --- | --- | --- | --- | --- |
| GCTTGTAGATCCAGGTTAAGAAAGACTAAGCTAA | -0.143 | -0.0321 | -0.394 | -0.191 | -0.462 | 0.491 | -0.204 | 0.0602 | -0.441 | -0.11 |
| GCGACTGGGGCAACGCAGGTTACCATAAGGTTGG | 0.326 | 0.211 | -0.468 | 0.14 | -0.947 | 1.52 | 1.61 | 1.27 | -0.287 | 0.414 |
| ATCGAAAGGTCGAAGGTGAGTGTACCCACCCGAA | 4.5 | 3.39 | 0.164 | 2.8 | 0.755 | 4.8 | 4.86 | 4.69 | 2.15 | 3.8 |
| AATACAGGGTCATCGTAGGCCAGGGTACGCACAG | 7.02 | 6.11 | 2.59 | 4.52 | 1.33 | 5.71 | 6.91 | 6.06 | 2.54 | 4.9 |
| TCATATAGGTAAAAGGAGAAAGTCGGTGTGGTAA | 1.15 | 0.966 | -0.0649 | 0.573 | -0.239 | 2.06 | 2.92 | 4.79 | 4.87 | 5.01 |
| ACAGACAGGTGAGTGAAGGTGACTCAGCTGGACG | 0.162 | -0.00172 | -0.654 | -0.308 | -0.35 | 0.592 | 0.8 | 0.28 | -0.492 | -0.01 |
| CGAACCAGGTCATCCAGGACAGTGAATACATTGA | 5.37 | 3.75 | 1 | 3.05 | 0.375 | 4.67 | 4.89 | 4.6 | 1.51 | 3.59 |
| ATATGTAGGTTAAGGGTCATCCAGGTTGGTTCGC | 4.92 | 5.03 | 2.83 | 4.66 | 1.61 | 6.89 | 12.2 | 10.6 | 11.2 | 12.3 |
| TCTATTAGTTGAAGGGAAACCGACGAGTCCGTTT | 0.681 | 0.912 | 0.189 | 0.65 | 0.644 | 0.587 | -0.183 | 2.13 | 4.34 | 3.16 |
| GCTATTAGTGGAAAGGGCAACCGAATGATTCTCG | 0.118 | 0.287 | -0.215 | 0.268 | -0.406 | 1.68 | 1.88 | 3.6 | 1.97 | 3.34 |
| ATATGTAGGATACATCCGGGTCATTCAGGCTATG | 1.21 | 1.31 | 0.653 | 1.61 | 0.399 | 2.9 | 2.14 | 1.77 | 0.797 | 1.28 |
| ATCGAAAGGTCGTGAGGTGCGTATACAGAAAGGC | 5.17 | 3.73 | -0.157 | 2.99 | -0.0634 | 5.18 | 3.39 | 3.76 | 1.13 | 2.4 |
| CAAACTAGGTCACGGAAGGTCAAAGTCGAATGAC | 7.44 | 7.64 | 6.7 | 6.73 | 1.71 | 6.26 | 10.3 | 8.41 | 7.26 | 8.7 |
| CGTCCAAGGTCAAGGTCAGTGATAGAGACTCGAA | 7.73 | 5.59 | 1.52 | 4.55 | 0.758 | 6.02 | 6.2 | 6.15 | 2.73 | 4.98 |
| CCTCGGATGACAACAGGAGGTCAGAGCTGCCAGA | 0.859 | 1.83 | 1.84 | 1.53 | -0.0301 | 1.91 | 0.547 | 0.588 | -0.476 | 0.0996 |
| AGAAAGAGGTTATTAAGATCAGGGAATTGCGGTC | 2.15 | 2.15 | 0.442 | 1.75 | 0.379 | 2.71 | 1.18 | 1.43 | 0.665 | 1.29 |
| GTACCAAGGTGAATAGGTTGTTGATGAGTAGGCG | 0.414 | 0.445 | 0.0313 | 0.384 | -0.172 | 1.27 | 0.802 | 0.714 | -0.0689 | 0.204 |
| CCTAGTTGGTCACGAGGTCACACACCGGATATGA | 4.38 | 3.84 | 2.36 | 3.94 | 0.56 | 5 | 5.28 | 4.91 | 2.28 | 3.65 |
| CAAACTAGGTCACGAACGGTCAAAGTCGAATGAC | 5.85 | 7.42 | 4.34 | 5.78 | 1.18 | 5.62 | 9.57 | 8.01 | 5.99 | 7.93 |
| GCTATCAGGCCATTTGGGTCACTCAATGACGGGC | 0.309 | 0.382 | -0.0509 | 0.286 | 0.109 | 1.73 | 0.893 | 0.805 | -0.227 | 0.276 |
| ATCTCTAGGTAAAGAGAGTTCAGTGAATGCAAAT | 0.502 | 4.09 | 1.76 | 1.41 | 0.27 | 1.34 | 0.263 | 0.567 | 0.0587 | 0.356 |
| AGAAAGAGGGCAATGAGTTGATAGCACGGGTGGC | 0.593 | 0.892 | 0.104 | 0.387 | 0.472 | 1.55 | 1.23 | 0.938 | 0.0317 | 0.591 |
| ACAGACAGGTGATGAAGGTAGCTCAGGCTATCAT | -0.0912 | -0.299 | -0.372 | -0.485 | -0.548 | -0.377 | 0.539 | -0.247 | -0.307 | 0.0803 |
| CCTGCTAGGTCAATCGTCAGCTAAAGCAGCTCGC | 3.35 | 2.19 | -0.244 | 1.57 | 0.108 | 2.85 | 1.39 | 2.18 | -0.19 | 1.39 |
| ATATGTAGGCTATCGGGTCATTCAGTTTGCGCAT | 1.71 | 1.58 | 0.22 | 1.95 | 0.313 | 3.69 | 4.12 | 3.83 | 1.92 | 3.21 |
